HT1080-NT tox = qHTS for induction of synthetic lethality in tumor cells producing 2HG: qHTS for the HT-1080-NT fibrosarcoma cell line. HT-1080-NT fibrosarcoma viability, CellTiter-Glo ATP luminescence, 48 h. Potency, µM (series often up to 46.1 µM), for inactives: at the highest dose activity, negative = less viability, hits mostly cytotoxic. 360,000 compounds, 1.6% hits;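 also: NT is the 2HG producing partner of a matched IDH1 knockdown line; 0% = DMSO-treated cells and -100% = media-only wells without cells; nearly all actives have a fitted effect of over 55% in size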
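HT-1080-NT fibrosarcoma cells (2HG-overproducing), 750 cells/well in RPMI with 5% FBS, dosed after 2 h and incubated 48 h at 37C. CellTiter-Glo luminescence normalized to DMSO and no-cell wells; concentration-response curves fitted and classed.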
KB-V1 cytotox = qHTS assay for MDR1-selective chemotherapeutics: Primary screen using the drug-selected MDR subline cells KB-V1; Potency, µM (titrated, usually from 46.1 µM), actives largely listed as cytotoxic; 400,000 compounds, 3.4% hits; AID 1347076, 2019; KB-V1 MDR cells viability, CellTiter-Glo, 72 h; also: nearly all actives have a fitted effect of over 60% in size
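Cytotoxicity toward P-gp-expressing KB-V1 cells was determined as loss of CellTiter-Glo luminescence after 72 h at 37 degrees C. Compounds were tested in quantitative HTS format across a concentration range, with curves fitted to normalized data.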
HT1080 IDH1KD tx = qHTS for induction of synthetic lethality in tumor cells producing 2HG: qHTS for the HT-1080-IDH1KD cell line | Potency, µM (titrated, usually from 46.1 µM), inactives show at the top dose activity, negative = toxicity, hits mostly cytotoxic | 360,000 compounds, 2% hits | HT-1080 IDH1 knockdown viability, ATP luminescence, 48 h;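 also: 0% = DMSO wells and -100% = cell-free medium wells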
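Viability of IDH1-knockdown HT-1080 fibrosarcoma cells was assessed by CellTiter-Glo after 48 h at 37 °C with titrated compound; concentration-effect curves were classified by fit quality and response size.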
KB-3-1 cytotox = qHTS assay for MDR1-selective chemotherapeutics: Primary screen using the parental adenocarcinoma cell KB-3-1 | KB-3-1 viability, CellTiter-Glo ATP luminescence, 72 h | 400,000 compounds, 1.4% hits | Potency, µM (series often up to 46.1 µM), actives largely listed as cytotoxic | AID 1347075, 2019; also: nearly all actives have a fitted effect of over 60% in size
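KB-3-1 cells, DMEM (no phenol red) + 10% FBS; compound by pin transfer, 72 h, 37 °C. Readout: CellTiter-Glo luminescence after 10 min. Data normalized, curve-fitted.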
TDP1 cell noCPT = qHTS for Inhibitors of human tyrosyl-DNA phosphodiesterase 1 (TDP1): qHTS in cells in absence of CPT | 420,000 compounds, 15% hits | AID 686978, 2013 | DT40 Tdp1-/- hTDP1 cells, no CPT, ATP luminescence, 48 h | Potency, µM (highest dose often 46.2 µM), for the others: at the highest dose activity change, negative = growth inhibition, most hits filed as inhibitors; also: nearly all actives have a fitted effect of over 55% in size
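Luminescent ATP content (CellTiter-Glo) served as the growth readout. Knockout chicken DT40 cells expressing human TDP1 were exposed to compounds without camptothecin for a minimum 48 hr at 37 °C.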
TDP1 cell CPT = qHTS for Inhibitors of human tyrosyl-DNA phosphodiesterase 1 (TDP1): qHTS in cells in presence of CPT. chicken DT40 Tdp1-/-;hTDP1 cells + 20 nM CPT, ATP luminescence, 48 h. Potency, µM (doses to about 46.2 µM), without a hit: at the top dose activity change, negative = growth inhibition, actives largely listed as inhibitors. 420,000 compounds, 12% hits. AID 686979, 2013; also: nearly all actives have a fitted effect of over 55% in size
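Chicken DT40 Tdp1-/- cells complemented with human TDP1, 400 cells/well, exposed to compounds plus 20 nM camptothecin for at least 48 h at 37 C; viability read as ATP content by CellTiter-Glo luminescence.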
* = called active by the depositor; i = inactive; ? = inconclusive; . = no result given. Shown are actives, neighbours in structure and some others; about 19% of the full set was active somewhere. Calls follow the shape of the dose curve; as a rule, active = well fitted curve in the direction sought with a large enough effect; inconclusive = small, poorly fitted or top-dose-only effect, or another doubt; inactive = no such curve, though single readings can be large; an effect the other way counts as inactive or inconclusive. Unless noted, % is scaled to controls: 0 for no effect and ±100 for the full control effect; potency is read from the fitted curve at half-maximal effect.

SMILES	HT1080-NT tox	KB-V1 cytotox	HT1080 IDH1KD tx	KB-3-1 cytotox	TDP1 cell noCPT	TDP1 cell CPT
C=CC[C@@H](CC(=O)N[C@H](CO)Cc1ccccc1)C(=O)N[C@H](COC(=O)[C@@H](CC=C)Cc1ccc(F)cc1)C(C)(C)C	?	i	-22.5%	20.6µM*	?	?
Cc1ccc(S(=O)(=O)NCC(=O)N/N=C/c2ccccc2O)cc1	?	i	?	i	6.51µM*	5.17µM*
COc1ccc(CN2CCC[C@]3(N[C@H](c4ccc(OC)cc4)[C@@H]4C(=O)N(Cc5ccccc5)C(=O)[C@@H]43)C2=O)cc1	-7.1%	i	1.1%	i	16.4µM*	20.6µM*
CCc1nc2ccc(C(=O)N3CCCC(C(N)=O)C3)cn2c1N(C=O)CC (configuration not stated)	8.3%	i	13.3%	i	9.4%	0.1%
CC(C)c1ccc(C2C3=C(CC(C)(C)CC3=O)NC3=C2C(=O)c2ccccc23)cc1 (configuration not stated)	?	?	?	?	?	20.6µM*
COc1ccc(CCNC(=O)c2ccnc(C(C)(C)C)c2)cc1OC	-5.6%	?	0.7%	i	?	4.0%
CCN(CC)S(=O)(=O)c1cccc(-c2n[nH]c(=S)n2C)c1	9.3%	?	10.3%	i	-12.0%	12.3%
Cc1ccc(NC(=O)Cn2c(O)c(N=NC(N)=O)c3ccccc32)cc1	-14.2%	i	-23.4%	?	?	?
COc1ccccc1CNC(=O)CC(c1ccc(OC)c(OC)c1)N1Cc2ccccc2C1=O (configuration not stated)	.	?	.	i	?	-9.6%
O=C(CC1C[C@H](C(=O)N2CCOCC2)[C@@]2(CCC3CCCC3)c3[nH]c4ccccc4c3CCN2C1=O)NCC12CC3CC(CC(C3)C1)C2 (some centres not stated)	6.1%	i	7.6%	i	16.4µM*	16.4µM*
O=C(Cn1c(=O)cnc2ccccc21)N1CCN(S(=O)(=O)c2cccc([N+](=O)[O-])c2)CC1	-2.2%	i	1.4%	i	2.5%	-16.6%
CCC(C(=O)Nc1cc(OC)cc(OC)c1)n1nc(-c2ccc(C)c(C)c2)ccc1=O (configuration not stated)	.	i	.	i	?	?
O=c1[nH]ncc(N/N=C\c2ccncc2)c1Cl	5.6%	20.6µM*	2.2%	i	3.0%	-3.0%
C=CC[C@H]1C=C[C@@H](C(C(=O)OC)C(=O)OC)CN1C(C)=O	2.1%	i	-1.9%	i	-23.8%	-18.7%
Nc1c(N(CCCO)C(=O)C2CCCCC2)c(=O)[nH]c(=O)n1Cc1ccccc1	2.8%	i	-0.3%	i	13.3%	-7.9%
COc1ccc2cc(C(=O)N3CCN(c4ccccc4OC)CC3)[nH]c2c1	-6.5%	i	-1.9%	i	-28.3%	?
Cc1ccc(-c2nc(SCC(=O)Nc3cc(S(=O)(=O)N4CCCCC4)ccc3Cl)n[nH]2)cc1	-20.3%	16.4µM*	-15.3%	?	?	?
Cc1cccc(CN2CCN(C3CN(Cc4cn(Cc5ccccc5)nn4)S(=O)(=O)C3)CC2)c1 (configuration not stated)	?	i	10.8%	i	?	?
COc1ccccc1C(=O)Nc1ccnn1C1CCN(Cc2ccn[nH]2)CC1	-1.5%	i	10.7%	?	-10.7%	-2.3%
O=C(Nc1ccc(-c2cccc(F)c2)cc1)C1CCCN(Cc2ccccn2)C1 (configuration not stated)	-3.0%	.	-24.7%	.	23.1µM*	20.6µM*
O=C(Cn1c(=O)n(CCC(=O)N2CCc3ccccc3C2)c(=O)c2ccccc21)NCC1CCCO1 (configuration not stated)	7.1%	i	16.4%	i	-16.9%	-5.4%
Cc1onc(C(=O)NN)c1-c1csc(COc2ccc(Cl)cc2)n1	-27.3%	i	-29.0%	?	14.6µM*	20.6µM*
Cc1cc(C)c(S(=O)(=O)c2ccccc2C(C)C)c(=O)[nH]1	3.8%	i	-3.5%	i	3.4%	0.9%
COc1ccc(C)cc1NC(=O)c1ccc(NS(=O)(=O)c2cccs2)cc1	-4.6%	i	-9.0%	i	-2.3%	10.3%
Nc1ccc2oc(-c3ccc4nc[nH]c4c3)nc2c1	-3.4%	i	-15.3%	i	10.3µM*	20.6µM*
SMILES	HT1080-NT tox	KB-V1 cytotox	HT1080 IDH1KD tx	KB-3-1 cytotox	TDP1 cell noCPT	TDP1 cell CPT
COc1cccc(C(=O)NCC(c2ccc3c(c2)OCO3)N2CCN(c3ccc(F)cc3)CC2)c1 (configuration not stated)	-3.1%	i	-15.4%	i	10.3µM*	14.6µM*
C[C@@]12C(=O)N(CC3CC3)CC(=O)N1[C@H](/C=C/c1ccccc1)[C@@H]1C(=O)N(c3ccccc3)C(=O)[C@@H]12	12.7%	i	3.8%	i	7.9%	3.4%
COc1ccc2[nH]cc(CCNc3cc(-c4ccc5c(c4)OCO5)ncn3)c2c1	.	.	.	.	20.6µM*	?
Cc1cccc(OCCCn2c(CCNC(=O)C(C)C)nc3ccccc32)c1	-7.0%	?	-12.9%	i	16.4µM*	?
CCCCN(Cc1ccco1)C(=O)c1cc2c(=O)[nH]c3ccc(C)cc3c2s1	-2.1%	i	-15.8%	i	?	?
O=S(=O)(c1ccccc1)N1CCC2(CCN(Cc3ccncc3)CC2)CC1	.	.	.	.	20.6µM*	?
COc1ccc(CNC(=O)CCNC(=O)c2ccco2)cc1OC	4.6%	?	4.8%	i	6.1%	-1.5%
CCOC(=O)C1CCN(Cc2ccc(F)c(Br)c2)CC1	-0.9%	?	-6.4%	i	0.7%	-26.1%
Cc1ccc(-c2nc3cnccn3c2Nc2ccc3c(c2)OCO3)cc1	-1.0%	?	-16.5%	i	?	?
CC(C)Oc1cccc(C(=O)C2CCCN(C(=O)CCc3cnn(C)c3)C2)c1 (configuration not stated)	-8.6%	i	-6.4%	i	?	16.4µM*
CN(C)N1C(=O)c2c(Cl)c(Cl)c(Cl)c(Cl)c2C1=O	1.4%	?	8.9%	i	-16.3%	-15.0%
COc1cc(C2C(C#N)=C(N)Oc3c2ccc2ccccc32)ccc1OCC(=O)Nc1ccccc1C (configuration not stated)	-10.6%	?	-8.4%	?	25.9µM*	20.6µM*
Cc1ccc(-n2nnnc2SCC(=O)Nc2sccc2C#N)cc1	-5.8%	18.4µM*	-10.4%	i	?	-15.5%
CCOC(=O)N1CCN(Cc2nc3cc(NC(=O)c4ccccc4Cl)ccc3n2C(C)C)CC1	.	.	.	.	1.46µM*	1.46µM*
CCc1ccc(NC(=O)C(C)OC(=O)C2CCN(c3ccc(C(F)(F)F)cn3)CC2)cc1 (configuration not stated)	12.6%	i	9.4%	i	?	-26.4%
CN(C(=O)c1ccccc1-c1ccccc1C(=O)O)c1ccccc1	-0.9%	i	1.5%	i	-2.8%	9.2%

High-throughput results from PubChem.
